The full data set covers some 7,900 targets. This sample favours those with a hit. About 0.6% of all pairs of compound and target were hits.
What was measured:
Assay in all cases: log2 fold change, soluble protein after heating vs DMSO (PISA); higher = thermal stabilisation; K562 cells, 10 uM, 30 min; active = over 0.2 and 3.5 SD of the protein, either way, in both replicates (recomputed)
[1] = compound: CC1=C(C=C(C=C1)NC(=O)C2=CC(=CC=C2)C(C)(C)C#N)NC3=CC4=C(C=C3)N=CN(C4=O)C
Summary of the method: (§1)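 K562 cells at 2×10^6 cells/mL were exposed to 10 μM compound for 30 min, then aliquots were heated for 3 min across 48°C-58°C, pooled, and extracted in PBS containing 0.5% NP-40 at 4°C. The supernatant after 21,000xg for 90 min was taken as soluble protein and measured by TMTpro 16plex LC-MS/MS with channel sums equalised. Thermal stability is reported relative to control samples, with values from duplicates. Fold changes are given on a log2 scale.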

[2] = compound: CC1=C(C=C(C=C1)NC(=O)C2=CC(=CC=C2)N(C)C)NC(=O)C3=CC=C(C=C3)O
Summary of the method: as §1

[3] = compound: CC1=CC=C(C=C1)SC2=C3C=C(SC3=CN=C2)C(=O)N
Summary of the method: as §1

[4] = compound: CC1=NC(=CC=C1)C2=C(N=C(N2)C(C)(C)C)C3=CC4=NC=CN=C4C=C3
Summary of the method: as §1

[5] = compound: CCCCN(Cc1ccc(C(=O)NO)cc1)C(=O)Nc1ccccc1 [Nexturastat A]
Summary of the method: as §1

[6] = compound: CCCS(=O)(=O)Nc1ccc(F)c(C(=O)c2c[nH]c3ncc(-c4ccc(Cl)cc4)cc23)c1F [vemurafenib]
Summary of the method: as §1

[7] = compound: CCCS(=O)(=O)Nc1ccc(F)c(C(=O)c2c[nH]c3ncc(Cl)cc23)c1F
Summary of the method: as §1

[8] = compound: CCCc1cc(C)[nH]c(=O)c1CNC(=O)c1cc(-c2ccnc(N3CCN(C)CC3)c2)cc2c1cnn2C(C)C
Summary of the method: as §1

[9] = compound: CCN(CC)Cc1ccc2cc(COC(=O)Nc3ccc(C(=O)NO)cc3)ccc2c1 [givinostat]
Summary of the method: as §1

[10] = compound: CCN(CCCOc1ccc2c(Nc3cc(CC(=O)Nc4cccc(F)c4)[nH]n3)ncnc2c1)CCOP(=O)(O)O [barasertib]
Summary of the method: as §1

[11] = compound: CC[C@@H]1C(=O)N(C)c2cnc(Nc3ccc(C(=O)NC4CCN(C)CC4)cc3OC)nc2N1C1CCCC1
Summary of the method: as §1

[12] = compound: CC[C@@H]1C(=O)N(C)c2cnc(Nc3ccc(C(=O)N[C@H]4CC[C@H](N5CCN(CC6CC6)CC5)CC4)cc3OC)nc2N1C(C)C [volasertib]
Summary of the method: as §1

[13] = compound: CC[C@H](C)N1C=C(C2=C(C=C(C=C21)C3=CN=C(C=C3)N4CCNCC4)C(=O)NCC5=C(C=C(NC5=O)C)C)C
Summary of the method: as §1

[14] = compound: CC[C@H](C)[C@@H](C(=O)N[C@@H]([C@@H](C)O)C(=O)N[C@@H](CC(C)C)C(=O)[C@]1(CO1)C)NC(=O)[C@H]([C@@H](C)CC)N(C)C(=O)C [epoxomicin]
Summary of the method: as §1

[15] = compound: CCn1c(C(=O)N(C2CC2)C2CC2)cc2c3c(ncn3C)c(Nc3cc(C)n(C)n3)nc21
Summary of the method: as §1

[16] = compound: CCn1cc(-c2ccnc3[nH]c(-c4cccc(CN(C)C)c4)cc23)c(-c2ccc(NC(=O)N(C)C)cc2)n1
Summary of the method: as §1

[17] = compound: CN(C)CC(=O)Nc1ccc2[nH]c(=O)c3ccccc3c2c1
Summary of the method: as §1

[18] = compound: CN(CCOC1=CC=C(C=C1)C[C@H]2C(=O)NC(=O)S2)C3=CC=CC=N3 (racemic) [rosiglitazone]
Summary of the method: as §1

[19] = compound: CN1C2=C(C3=C1C(=O)N(N=C3)CC4=CC(=CC=C4)N)SC(=C2)S(=O)C
Summary of the method: as §1

[20] = compound: CN1CCC(CNc2ccc3ncc(-c4cccc(OC(F)(F)F)c4)n3n2)CC1
Summary of the method: as §1

Measured: log2 fold change

HBQ1 (UniProt P09105)
UniProt P09105, sequence (P09105 whole entry, looked up): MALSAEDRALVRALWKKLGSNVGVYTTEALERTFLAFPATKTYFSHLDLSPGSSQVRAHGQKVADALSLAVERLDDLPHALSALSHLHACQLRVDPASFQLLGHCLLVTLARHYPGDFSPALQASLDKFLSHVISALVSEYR
inactive: [1] 0.053 | [2] -0.14 | [3] 0.025 | [4] 0.052 | [5] -0.028 | [6] -0.013 | [7] 0.004 | [8] -0.012 | [9] -0.043 | [10] 0.038 | [11] 0.01 | [12] -0.014 | [13] -0.005 | [15] 0.069 | [16] -0.064 | [17] 0.047 | [18] 0.021 | [19] -0.145 | [20] 0.063
active: [14] 0.375

HBZ (UniProt P02008)
UniProt P02008, sequence (P02008 whole entry, looked up): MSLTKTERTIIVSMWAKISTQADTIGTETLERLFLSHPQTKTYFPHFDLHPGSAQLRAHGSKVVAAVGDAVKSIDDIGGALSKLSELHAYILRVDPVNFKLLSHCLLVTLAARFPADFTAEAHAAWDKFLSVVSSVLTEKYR
inactive: [1] 0.01 | [2] -0.074 | [3] 0.025 | [4] 0.042 | [5] -0.013 | [6] -0.028 | [7] -0.006 | [8] -0.008 | [9] -0.052 | [10] 0.044 | [11] 0.03 | [12] -0.065 | [13] -0.026 | [15] 0.061 | [16] -0.021 | [17] 0.019 | [18] -0.005 | [19] -0.012 | [20] 0.016
active: [14] 0.288

GABARAPL2 (UniProt P60520)
UniProt P60520, sequence (P60520 whole entry, looked up): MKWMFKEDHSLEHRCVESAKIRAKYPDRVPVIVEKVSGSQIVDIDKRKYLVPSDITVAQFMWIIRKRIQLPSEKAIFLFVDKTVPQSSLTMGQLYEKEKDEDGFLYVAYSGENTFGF
inactive: [1] -0.01 | [2] 0.023 | [3] 0.067 | [4] 0.188 | [5] -0.122 | [6] 0.026 | [7] 0.051 | [8] -0.03 | [9] 0.03 | [10] 0.007 | [12] -0.182 | [13] 0.041 | [14] 0.027 | [15] 0.007 | [16] -0.049 | [17] -0.017 | [18] 0.099 | [19] -0.07 | [20] -0.099
active: [11] -0.29

HRC (UniProt P23327)
UniProt P23327, sequence (P23327 whole entry, looked up): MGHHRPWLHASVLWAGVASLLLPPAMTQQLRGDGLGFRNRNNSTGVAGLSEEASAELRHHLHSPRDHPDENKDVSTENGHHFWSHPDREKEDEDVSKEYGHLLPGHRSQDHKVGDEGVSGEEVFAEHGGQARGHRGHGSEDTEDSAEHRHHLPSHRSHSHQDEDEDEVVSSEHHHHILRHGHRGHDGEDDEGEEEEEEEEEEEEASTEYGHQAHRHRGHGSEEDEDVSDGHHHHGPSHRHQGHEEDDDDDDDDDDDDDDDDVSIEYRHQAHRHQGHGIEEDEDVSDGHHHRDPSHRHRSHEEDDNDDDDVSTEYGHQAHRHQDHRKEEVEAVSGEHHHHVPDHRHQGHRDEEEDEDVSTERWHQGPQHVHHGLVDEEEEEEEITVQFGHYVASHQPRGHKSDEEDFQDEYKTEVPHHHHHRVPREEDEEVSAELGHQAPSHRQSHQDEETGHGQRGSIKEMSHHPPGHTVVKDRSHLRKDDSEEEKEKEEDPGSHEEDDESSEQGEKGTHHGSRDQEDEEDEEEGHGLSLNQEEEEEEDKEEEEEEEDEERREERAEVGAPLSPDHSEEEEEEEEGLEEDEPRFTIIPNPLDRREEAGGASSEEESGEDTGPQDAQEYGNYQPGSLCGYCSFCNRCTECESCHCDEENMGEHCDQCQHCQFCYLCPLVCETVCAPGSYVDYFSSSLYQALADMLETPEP
inactive: [1] -0.199 | [2] 0.031 | [3] 0.008 | [4] 0.005 | [5] 0.041 | [6] -0.044 | [7] -0.097 | [8] -0.025 | [9] -0.059 | [10] 0.021 | [11] 0.01 | [12] 0.043 | [13] -0.014 | [14] -0.061 | [15] -0.016 | [16] -0.023 | [17] 0.005 | [18] -0.008 | [19] -0.107 | [20] -0.013

GGT7 (UniProt Q9UJ14)
UniProt Q9UJ14, sequence (Q9UJ14 whole entry, looked up): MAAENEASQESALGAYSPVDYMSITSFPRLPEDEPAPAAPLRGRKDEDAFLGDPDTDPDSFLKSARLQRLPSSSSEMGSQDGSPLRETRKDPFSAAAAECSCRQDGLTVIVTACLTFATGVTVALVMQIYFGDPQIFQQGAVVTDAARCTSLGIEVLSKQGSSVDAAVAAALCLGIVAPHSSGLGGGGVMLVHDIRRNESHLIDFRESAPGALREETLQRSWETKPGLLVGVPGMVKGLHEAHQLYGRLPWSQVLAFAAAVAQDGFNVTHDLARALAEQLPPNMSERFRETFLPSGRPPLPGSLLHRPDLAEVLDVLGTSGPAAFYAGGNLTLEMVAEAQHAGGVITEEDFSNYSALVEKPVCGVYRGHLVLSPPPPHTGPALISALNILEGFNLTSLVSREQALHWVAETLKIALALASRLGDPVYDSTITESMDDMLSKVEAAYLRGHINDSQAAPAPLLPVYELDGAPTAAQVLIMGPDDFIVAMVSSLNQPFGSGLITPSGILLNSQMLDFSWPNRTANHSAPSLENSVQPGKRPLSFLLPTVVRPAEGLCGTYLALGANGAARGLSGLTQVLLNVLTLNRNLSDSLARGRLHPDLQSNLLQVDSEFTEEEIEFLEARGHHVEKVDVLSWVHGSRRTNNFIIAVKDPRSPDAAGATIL
inactive: [1] -0.125 | [2] 0 | [3] 0.07 | [4] -0.008 | [5] 0.032 | [6] 0.112 | [7] -0.011 | [8] 0.033 | [9] 0.019 | [10] 0.061 | [11] 0.029 | [12] -0.063 | [13] -0.069 | [14] 0.079 | [15] -0.013 | [16] -0.124 | [17] 0.081 | [18] 0.005 | [19] 0.02 | [20] 0.023

FNTA (UniProt P49354)
active: [12] 0.362
inactive: [1] -0.035 | [2] -0.009 | [3] 0.048 | [4] -0.011 | [5] -0.063 | [6] -0.045 | [7] -0.047 | [8] 0.007 | [9] -0.052 | [10] 0.007 | [11] 0.123 | [13] 0.006 | [14] 0.019 | [15] 0.032 | [16] -0.074 | [17] 0.012 | [18] 0.036 | [19] -0.03 | [20] 0.015

HSPA8 (UniProt E9PK54)
inactive: [1] 0.023 | [2] 0.034 | [3] -0.123 | [4] 0.006 | [5] 0.227 | [6] -0.036 | [7] 0.026 | [8] -0.098 | [9] 0.167 | [10] -0.023 | [11] 0.041 | [12] 0.213 | [13] -0.003 | [14] -0.252 | [15] 0.03 | [16] 0.131 | [17] -0.06 | [18] 0.042 | [19] 0.11 | [20] 0.128

HEXA (UniProt P06865)
UniProt P06865, sequence (P06865 whole entry, looked up): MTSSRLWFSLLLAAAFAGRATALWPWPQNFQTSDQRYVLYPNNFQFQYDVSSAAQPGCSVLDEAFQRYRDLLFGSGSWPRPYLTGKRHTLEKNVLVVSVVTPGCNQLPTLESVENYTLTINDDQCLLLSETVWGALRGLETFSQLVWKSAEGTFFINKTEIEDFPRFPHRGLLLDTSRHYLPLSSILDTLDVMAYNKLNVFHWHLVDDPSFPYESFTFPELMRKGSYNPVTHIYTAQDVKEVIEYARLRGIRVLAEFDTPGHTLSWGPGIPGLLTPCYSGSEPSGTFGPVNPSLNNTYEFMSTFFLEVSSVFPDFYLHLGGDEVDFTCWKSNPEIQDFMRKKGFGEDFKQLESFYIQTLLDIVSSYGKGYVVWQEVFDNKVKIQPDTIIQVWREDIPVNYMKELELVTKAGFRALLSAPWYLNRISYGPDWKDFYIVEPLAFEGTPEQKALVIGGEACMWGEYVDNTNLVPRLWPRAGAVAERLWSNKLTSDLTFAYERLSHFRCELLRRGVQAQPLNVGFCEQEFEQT
inactive: [1] -0.046 | [2] 0.022 | [3] -0.019 | [4] 0.004 | [5] -0.035 | [6] -0.006 | [7] -0.023 | [8] -0.023 | [9] -0.018 | [10] -0.001 | [13] -0.028 | [14] -0.012 | [15] 0.022 | [16] -0.002 | [17] -0.021 | [18] 0 | [19] -0.02
active: [11] -0.423 | [12] -0.479 | [20] -0.63

HLTF (UniProt Q14527)
inactive: [1] 0.04 | [2] -0.014 | [3] -0.056 | [4] 0.038 | [5] 0.019 | [6] 0.047 | [7] 0.048 | [8] 0.109 | [9] 0.018 | [10] 0.007 | [11] -0.063 | [12] -0.178 | [13] 0.017 | [14] 0.158 | [15] -0.025 | [16] -0.113 | [17] 0.056 | [18] 0.025 | [19] -0.009 | [20] 0.201

FUCA2 (UniProt Q9BTY2)
UniProt Q9BTY2, sequence (Q9BTY2 whole entry, looked up): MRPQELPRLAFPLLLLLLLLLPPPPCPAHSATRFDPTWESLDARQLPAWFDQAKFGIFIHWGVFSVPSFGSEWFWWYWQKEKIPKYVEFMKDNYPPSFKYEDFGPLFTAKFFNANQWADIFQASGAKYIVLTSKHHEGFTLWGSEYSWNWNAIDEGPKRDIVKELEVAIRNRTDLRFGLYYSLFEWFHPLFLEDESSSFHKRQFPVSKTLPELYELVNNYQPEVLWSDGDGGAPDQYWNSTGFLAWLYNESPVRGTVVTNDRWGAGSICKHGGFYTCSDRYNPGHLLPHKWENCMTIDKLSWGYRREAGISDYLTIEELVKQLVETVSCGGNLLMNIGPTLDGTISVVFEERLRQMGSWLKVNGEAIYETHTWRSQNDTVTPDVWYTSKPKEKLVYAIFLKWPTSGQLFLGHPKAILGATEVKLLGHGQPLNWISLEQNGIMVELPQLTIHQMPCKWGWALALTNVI
active: [11] -1.11 | [12] -1.04
inactive: [1] 0.015 | [2] 0 | [3] 0.016 | [4] -0.02 | [5] -0.025 | [6] 0.005 | [7] -0.053 | [8] -0.025 | [9] -0.028 | [10] -0.01 | [13] 0.001 | [14] -0.024 | [15] 0.007 | [16] 0.003 | [17] -0.019 | [18] -0.023 | [19] -0.033 | [20] -0.029

ICAM1 (UniProt P05362)
UniProt P05362, sequence (P05362 whole entry, looked up): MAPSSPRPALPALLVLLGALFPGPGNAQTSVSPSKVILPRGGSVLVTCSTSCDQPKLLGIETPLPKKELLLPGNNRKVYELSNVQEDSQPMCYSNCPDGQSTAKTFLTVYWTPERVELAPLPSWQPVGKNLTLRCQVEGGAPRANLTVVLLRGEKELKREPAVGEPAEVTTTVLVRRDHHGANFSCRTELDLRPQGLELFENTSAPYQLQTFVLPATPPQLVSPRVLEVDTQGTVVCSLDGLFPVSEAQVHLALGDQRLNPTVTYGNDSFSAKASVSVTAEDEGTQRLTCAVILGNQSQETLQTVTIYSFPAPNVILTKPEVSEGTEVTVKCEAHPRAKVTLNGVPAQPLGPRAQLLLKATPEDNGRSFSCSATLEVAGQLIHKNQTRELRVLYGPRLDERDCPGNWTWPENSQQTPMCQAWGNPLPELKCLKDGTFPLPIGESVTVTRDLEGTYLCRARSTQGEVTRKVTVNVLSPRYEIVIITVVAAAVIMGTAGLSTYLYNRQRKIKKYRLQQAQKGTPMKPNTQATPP
active: [20] 0.223
inactive: [1] -0.055 | [2] 0.016 | [3] 0.033 | [4] -0.016 | [5] 0.02 | [6] 0.018 | [7] -0.034 | [8] 0.001 | [9] -0.014 | [10] -0.021 | [11] 0.155 | [12] 0.078 | [13] -0.028 | [14] 0.008 | [15] -0.02 | [16] 0.012 | [17] -0.039 | [18] -0.002 | [19] -0.073

HOOK3 (UniProt Q86VS8)
UniProt Q86VS8, sequence (Q86VS8 whole entry, looked up): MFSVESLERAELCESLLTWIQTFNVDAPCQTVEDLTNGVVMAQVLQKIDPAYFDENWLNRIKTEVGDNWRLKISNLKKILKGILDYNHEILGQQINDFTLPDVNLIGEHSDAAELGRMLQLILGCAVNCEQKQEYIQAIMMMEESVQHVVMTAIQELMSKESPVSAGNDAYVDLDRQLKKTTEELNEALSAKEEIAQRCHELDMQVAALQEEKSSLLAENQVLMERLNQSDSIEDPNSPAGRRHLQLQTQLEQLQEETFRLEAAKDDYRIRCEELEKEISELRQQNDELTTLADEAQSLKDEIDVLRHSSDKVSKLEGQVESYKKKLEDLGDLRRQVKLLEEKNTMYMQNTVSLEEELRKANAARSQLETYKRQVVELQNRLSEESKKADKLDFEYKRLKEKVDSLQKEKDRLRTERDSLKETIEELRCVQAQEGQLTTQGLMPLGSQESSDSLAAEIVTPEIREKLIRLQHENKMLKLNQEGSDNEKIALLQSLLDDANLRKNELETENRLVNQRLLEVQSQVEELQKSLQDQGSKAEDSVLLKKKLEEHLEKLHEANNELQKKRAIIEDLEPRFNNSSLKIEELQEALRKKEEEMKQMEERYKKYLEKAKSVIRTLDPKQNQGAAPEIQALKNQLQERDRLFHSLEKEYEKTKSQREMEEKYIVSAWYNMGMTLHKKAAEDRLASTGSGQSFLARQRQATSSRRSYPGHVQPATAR
inactive: [1] -0.024 | [2] -0.023 | [3] -0.014 | [4] -0.039 | [5] 0.034 | [6] -0.014 | [7] -0.001 | [8] -0.026 | [9] 0.091 | [10] 0.008 | [11] -0.151 | [13] 0.034 | [14] 0.004 | [15] 0.006 | [16] -0.017 | [17] 0.005 | [18] 0.09 | [19] 0.031
active: [12] -0.395 | [20] -0.358

GLYR1 (UniProt Q49A26)
UniProt Q49A26, sequence (Q49A26 whole entry, looked up): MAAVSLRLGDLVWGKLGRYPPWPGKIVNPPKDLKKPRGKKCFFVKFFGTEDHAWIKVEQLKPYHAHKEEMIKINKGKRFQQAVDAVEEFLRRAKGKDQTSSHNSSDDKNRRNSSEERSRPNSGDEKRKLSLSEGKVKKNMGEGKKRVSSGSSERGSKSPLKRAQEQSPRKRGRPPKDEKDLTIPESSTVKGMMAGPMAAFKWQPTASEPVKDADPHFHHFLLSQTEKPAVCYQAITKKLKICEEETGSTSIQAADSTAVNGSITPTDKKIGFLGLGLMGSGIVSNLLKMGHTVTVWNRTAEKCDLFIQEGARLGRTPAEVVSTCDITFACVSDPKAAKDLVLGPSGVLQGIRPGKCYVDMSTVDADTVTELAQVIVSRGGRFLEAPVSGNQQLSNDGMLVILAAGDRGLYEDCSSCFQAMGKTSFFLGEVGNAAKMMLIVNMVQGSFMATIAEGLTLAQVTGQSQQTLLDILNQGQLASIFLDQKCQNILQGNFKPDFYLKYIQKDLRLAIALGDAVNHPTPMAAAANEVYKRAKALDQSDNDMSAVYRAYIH
active: [5] 0.375
inactive: [1] 0.039 | [2] 0.032 | [3] -0.125 | [4] -0.06 | [6] 0.054 | [7] 0.009 | [8] 0.085 | [9] 0.091 | [10] 0.136 | [11] 0.099 | [12] 0.054 | [13] 0.026 | [14] -0.074 | [15] -0.047 | [16] 0.026 | [17] -0.038 | [18] -0.292 | [19] -0.019 | [20] 0.041

HECTD1 (UniProt Q9ULT8)
active: [5] 0.273
inactive: [1] 0.04 | [2] -0.068 | [3] 0.144 | [4] -0.023 | [6] -0.04 | [7] 0.126 | [8] 0.054 | [9] 0.038 | [10] 0.048 | [11] 0.107 | [12] -0.221 | [13] 0.063 | [14] 0.012 | [15] -0.041 | [16] 0 | [17] 0.016 | [18] 0.056 | [19] 0.17 | [20] -0.054

FHOD1 (UniProt Q9Y613)
inactive: [1] -0.288 | [2] 0.073 | [3] -0.063 | [4] -0.09 | [5] 0.365 | [6] -0.002 | [7] -0.134 | [8] 0.132 | [9] 0.024 | [10] 0.044 | [11] 0.127 | [12] -0.055 | [13] 0.075 | [14] -0.171 | [15] -0.148 | [16] 0.093 | [17] -0.048 | [18] 0.039 | [19] 0.372 | [20] -0.022

GINS2 (UniProt Q9Y248)
UniProt Q9Y248, sequence (Q9Y248 whole entry, looked up): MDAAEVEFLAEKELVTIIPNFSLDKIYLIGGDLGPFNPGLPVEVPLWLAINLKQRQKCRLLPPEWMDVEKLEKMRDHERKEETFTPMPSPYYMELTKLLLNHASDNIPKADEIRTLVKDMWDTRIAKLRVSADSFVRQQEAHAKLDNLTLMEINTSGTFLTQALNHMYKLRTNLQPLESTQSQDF
inactive: [1] 0.136 | [2] -0.168 | [3] 0.099 | [4] 0.147 | [5] 0.174 | [6] 0.102 | [7] 0.029 | [8] 0.021 | [9] -0.038 | [10] 0.053 | [11] -0.011 | [12] -0.07 | [13] 0.171 | [14] 0.014 | [15] 0.008 | [16] -0.135 | [17] 0.06 | [18] 0.058 | [19] 0.064 | [20] 0.062

Reference: the supplement of paper PMC10849652
